Experimental data: PubChem BioAssay AID1259240 (Keith Lab, Institute of Cancer Science, University of …, 2017)
Unmarked numbers belong to inactive results. Activity calls are given as the source filed them. Cut-off read from the data, not from the text of the source: active = fold change mostly below about -2 (no sharp cut-off); inactive = mostly above about -1.8.

assay: TERT promoter activity modulators, primary screen, cell-based, luciferase reporter, human (AID 1259240); conditions: A2780 TERT promoter luciferase reporter, 16 h; at 20 µM, fold versus average of vehicle-only wells

| Structure (SMILES) | fold change |
| --- | --- |
| O=C(CSc1nc(-c2ccc(F)cc2)cc(C(F)(F)F)n1)NCCCn1ccnc1 | -1.16 |
| Cc1ccc(C)c(N2CCN(C(=O)CCCc3nnc4n5nc(C)nc5c5ccccc5n34)CC2)c1 | -1.04 |
| COc1ccc(S(=O)(=O)N2N=C(c3ccc(NS(C)(=O)=O)cc3)CC2c2ccco2)cc1 (stereo not drawn) | 1.12 |
| COc1cc(-c2nc3sccn3c2Nc2ccc(OC)c(OC)c2)ccc1O | -1.31 |
| Cc1nn(CC(=O)Nc2sc3c(c2C#N)CCCCC3)c(C)c1[N+](=O)[O-] | -1.25 |
| CCN1C(=O)C(O)(CC(=O)c2ccc3c(c2)OCCO3)c2ccccc21 (stereo not drawn) | -1.17 |
| C=CCn1c(Oc2ccccc2Cl)nc2c1c(=O)n(C)c(=O)n2C | -2.84 (active) |
| COc1cc(/C=C2\SC(N3CCN(CCO)CC3)=NC2=O)ccc1O | 1.07 |
| CCOC(=O)C1CCN(c2c(N3CCN(CC)CC3)c(=O)c2=O)CC1 | 1.21 |
| Cc1cc(NC(=O)CSc2nnc(Cn3c(=O)sc4ccccc43)n2-c2ccccc2)no1 | 1.22 |
| CCN(CC)C(=O)C1=C(C)Nc2nc3ccccc3n2C1c1ccncc1 (stereo not drawn) | -1.02 |
| CCOC(=O)c1c(C)n(C)c2ccc(OCC(O)Cn3nc(C)cc3C)cc12 (stereo not drawn) | -2.1 (active) |
| Cn1c(=O)c(=O)n(C)c2cc(S(=O)(=O)N3CCC(C(N)=O)CC3)ccc21 | -1.21 |
| O=C(NCc1ccccc1Cl)c1c(-n2cccc2)sc2c1CCC2 | -1.05 |
| Cc1cc(C)n(-c2nc3cc(Cl)ccc3nc2Cl)n1 | 1.03 |
| Cc1cc(C)nc(SCC(=O)Nc2ccc(S(=O)(=O)Nc3onc(C)c3C)cc2)n1 | 1.02 |
| CC(=O)c1ccc2c(c1)c1cc(C(C)=O)ccc1n2C | -1.83 |
| COC(=O)c1[nH]c(=O)c2ccccc2c1O | -1.15 |
| CS(=O)(=O)N1N=C(c2cccs2)CC1c1ccccc1F (stereo not drawn) | -1.2 |
| CCOC(=O)N1CCN(c2c(NC3CCCC(C)C3C)c(=O)c2=O)CC1 (stereo not drawn) | 1.1 |
| Cn1c(=O)oc2cc(S(=O)(=O)N3CCC(C(=O)NCC4COc5ccccc5O4)CC3)ccc21 (stereo not drawn) | -1.13 |
| CCCCN1C(=O)/C(=C2\SC(N3CCCCC3)=NC2=O)c2ccccc21 | -8.65 (active) |
| CC(=O)Oc1ccccc1-c1nc2s/c(=C\c3cccc(Br)c3)c(=O)n2n1 | 1.36 |
